# According to PubChem BioAssay (EPA / NIEHS):
# Inconclusive results are not listed. Activity calls are given as the source filed them. Rule for the calls: active = hit-call score of the fitted dose curve at least 0.9, where 1 is the maximum; inconclusive = response in the unintended direction; inactive = score below 0.9.
# Assays:
# [1] = molecular target: human Phosphodiesterase 10 (PDE10), PDE10A (gene 10846) (UniProt Q9Y233); test: NVS_ENZ_hPDE10: NovaScreen (NVS) Enzymatic Assay for human Phosphodiesterase 10 (PDE10) (AID 2283195)
# Procedure, shortened: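 Recombinant human PDE10 with fluorescent substrate, 1 h, product separated by electrophoretic mobility shift. Loss of enzyme activity fitted against DMSO; initial screen 25 uM in duplicate, actives run to 50 uM maximum.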
# [2] = molecular target: human Phosphoinositide 3-kinase alpha (PI3Ka), PIK3CA (gene 5290) (UniProt P42336); test: NVS_ENZ_hPI3Ka: NovaScreen (NVS) Enzymatic Assay for human Phosphoinositide 3-kinase alpha (PI3Ka) (AID 2283196)
# Procedure, shortened: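 Recombinant human PI3Kα with fluorescent substrate, 1 h, product separated by electrophoretic mobility shift; 25 uM duplicate screen, hits (e.g., 30% inhibition) retested singly up to 50 uM; loss of signal vs DMSO.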
# [3] = molecular target: human Protein Tyrosine Phosphatase Non-receptor Type 1 (PTPN1), PTPN1 (gene 5770) (UniProt P18031); test: NVS_ENZ_hPTPN1: NovaScreen (NVS) Enzymatic Assay for human Protein Tyrosine Phosphatase Non-receptor Type 1 (PTPN1) (AID 2283201)
# Procedure, shortened: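 Cell-free fluorogenic-substrate activity assay on recombinant enzyme, read 1.33 h after dosing by fluorescence and electrophoretic mobility shift; loss of signal vs DMSO baseline. Primary screen in duplicate at 25 uM, hits then run in concentration-response up to 50 uM.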
# [4] = molecular target: Tyrosine-protein phosphatase non-receptor type 12 (Homo sapiens) (UniProt Q05209); test: NVS_ENZ_hPTPN12: NovaScreen (NVS) Enzymatic Assay for human Protein Tyrosine Phosphatase Non-receptor Type 12 (PTPN12) (AID 2283204)
# Procedure, shortened: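 Single-concentration duplicates (25 uM) preceded singleton concentration-response up to 50 uM for chemicals passing threshold. Cell-free recombinant PTPN12 activity was read 1.33 h after dosing via fluorescence after mobility-shift separation; loss of signal versus DMSO.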
# [5] = molecular target: Tyrosine-protein phosphatase non-receptor type 14 (Homo sapiens) (UniProt Q15678); test: NVS_ENZ_hPTPN14: NovaScreen (NVS) Enzymatic Assay for human Protein Tyrosine Phosphatase Non-receptor Type 14 (PTPN14) (AID 2283206)
# Procedure, shortened: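 Cell-free recombinant human PTPN14 with fluorescent substrate, read 0.5 h after dosing by fluorescence and electrophoretic mobility shift separating substrate from product. Primary screen at 25 uM in duplicate; hits run to 50 uM maximum; loss of signal versus DMSO.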
# [6] = molecular target: human Protein Tyrosine Phosphatase Receptor Type B (PTPRB), PTPRB (gene 5787) (UniProt P23467); test: NVS_ENZ_hPTPRB: NovaScreen (NVS) Enzymatic Assay for human Protein Tyrosine Phosphatase Receptor Type B (PTPRB) (AID 2283211)
# Procedure, shortened: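 Recombinant human PTPRB with a fluorescent substrate, product separated by electrophoretic mobility shift; read 1 h after dosing. Primary screen in duplicate at 25 uM; actives then retested in concentration series; loss of signal versus DMSO.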
# [7] = molecular target: human Sirtuin 2 (SIRT2), SIRT2 (gene 22933) (UniProt Q8IXJ6); test: NVS_ENZ_hSIRT2: NovaScreen (NVS) Enzymatic Assay for human Sirtuin 2 (SIRT2) (AID 2283217)
# Procedure, shortened: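 Cell-free recombinant human SIRT2, fluorescent substrate with product separated by electrophoretic mobility shift, 1 hr. Screened in duplicate at 25 uM; hits rerun singly in concentration-response up to 50 uM, relative to DMSO.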
# [8] = molecular target: human Sirtuin 3 (SIRT3), SIRT3 (gene 23410) (UniProt Q9NTG7); test: NVS_ENZ_hSIRT3: NovaScreen (NVS) Enzymatic Assay for human Sirtuin 3 (SIRT3) (AID 2283222)
# Procedure, shortened: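 Cell-free enzyme assay with recombinant protein and fluorescent substrate, product separated by electrophoretic mobility shift; read 1 hour after dosing. Screened in duplicate at 25 uM, then singleton concentration-response up to 50 uM; loss of signal versus DMSO.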
# [9] = molecular target: cAMP-dependent protein kinase catalytic subunit alpha (Homo sapiens) (UniProt P17612); test: NVS_ENZ_hPKA: NovaScreen (NVS) Enzymatic Assay for human Protein Kinase A (PKA) (AID 2283192)
# Procedure, shortened: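 Recombinant human PKA with specific fluorescent substrate, product separated by electrophoretic mobility shift, read 1 h after dosing. Primary screen at 25 uM in duplicate; actives then run in concentration-response up to 50 uM, activity relative to DMSO.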
# [10] = molecular target: Tyrosine-protein phosphatase non-receptor type 13 (Homo sapiens) (UniProt Q12923); test: NVS_ENZ_hPTPN13: NovaScreen (NVS) Enzymatic Assay for human Protein Tyrosine Phosphatase Non-receptor Type 13 (PTPN13) (AID 2283205)
# Procedure, shortened: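 Cell-free assay of recombinant human PTPN13 with a fluorescent substrate, product separated by electrophoretic mobility shift and read 0.5 h after dosing. Primary screen at 25 uM in duplicate, then concentration-response up to 50 uM. Loss of signal fitted against DMSO.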
# [11] = molecular target: human Protein Tyrosine Phosphatase Receptor Type F (PTPRF), PTPRF (gene 5792) (UniProt P10586); test: NVS_ENZ_hPTPRF: NovaScreen (NVS) Enzymatic Assay for human Protein Tyrosine Phosphatase Receptor Type F (PTPRF) (AID 2283213)
# Procedure, shortened: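 Cell-free fluorescence enzyme assay with recombinant protein and substrate; product separated by electrophoretic mobility shift. Read 1 h after dosing, single 25 uM duplicate screen, then concentration-response up to 50 uM; loss of signal vs DMSO.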
# [12] = molecular target: human Protein Tyrosine Phosphatase Receptor Type M (PTPRM), PTPRM (gene 5797) (UniProt P28827); test: NVS_ENZ_hPTPRM: NovaScreen (NVS) Enzymatic Assay for human Protein Tyrosine Phosphatase Receptor Type M (PTPRM) (AID 2283215)
# Procedure, shortened: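 Cell-free recombinant PTPRM with fluorogenic substrate; product separated from substrate by electrophoretic mobility shift and read by fluorescence, 1.33 h after dosing. Primary screen single concentration (25 uM) in duplicate; actives retested in concentration series; loss of signal versus DMSO.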
# [13] = molecular target: human Protein Phosphatase, Mg2+/Mn2+ Dependent 1A (PPM1A), PPM1A (gene 5494) (UniProt P35813); test: NVS_ENZ_hPPM1A: NovaScreen (NVS) Enzymatic Assay for human Protein Phosphatase, Mg2+/Mn2+ Dependent 1A (PPM1A) (AID 2283198)
# Procedure, shortened: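 Cell-free recombinant PPM1A phosphatase assay with fluorescent substrate, read 1 h after dosing by electrophoretic mobility shift. Chemicals screened in duplicate at 25 uM, then in concentration-response up to 50 uM; loss of activity versus DMSO.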
# [14] = molecular target: human Rho Associated Coiled-coil Containing Protein Kinase 1 (ROCK1), ROCK1 (gene 6093) (UniProt Q13464); test: NVS_ENZ_hROCK1: NovaScreen (NVS) Enzymatic Assay for human Rho Associated Coiled-coil Containing Protein Kinase 1 (ROCK1) (AID 2283214)
# Procedure, shortened: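 Cell-free recombinant human ROCK1 activity assay; fluorescent substrate and product separated by electrophoretic mobility shift, read 1 h after dosing. Screened in duplicate at 25 uM; loss of signal versus DMSO baseline scored as inhibition.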
# [15] = molecular target: Serine/threonine-protein phosphatase PP1-alpha catalytic subunit (Homo sapiens) (UniProt P62136); test: NVS_ENZ_hPPP1CA: NovaScreen (NVS) Enzymatic Assay for human Protein Phosphatase 1 Aatalytic subunit Alpha (PPP1CA) (AID 2283200)
# Procedure, shortened: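 Recombinant enzyme activity read by fluorescence with electrophoretic mobility shift separating substrate from product, 1.33 h after dosing; loss of signal vs DMSO baseline. Primary screen in duplicate at 25 uM; actives retested in concentration-response up to 50 uM.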
# [16] = molecular target: Tyrosine-protein phosphatase non-receptor type 11 (Homo sapiens) (UniProt Q06124); test: NVS_ENZ_hPTPN11: NovaScreen (NVS) Enzymatic Assay for human Protein Tyrosine Phosphatase Non-receptor Type 11 (PTPN11) (AID 2283202)
# Procedure, shortened: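 Recombinant human PTPN11 activity on a fluorescent substrate, with substrate/product separated by electrophoretic mobility shift; read 0.5 h after dosing, loss of signal vs DMSO. Duplicate 25 uM screen, then concentration-response up to 50 uM.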
# [17] = molecular target: human Protein Tyrosine Phosphatase Non-receptor Type 4 (PTPN4), PTPN4 (gene 5775) (UniProt P29074); test: NVS_ENZ_hPTPN4: NovaScreen (NVS) Enzymatic Assay for human Protein Tyrosine Phosphatase Non-receptor Type 4 (PTPN4) (AID 2283208)
# Procedure, shortened: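 Cell-free assay of PTPN4 expressed in Sf9 cells, using a fluorescent substrate with product separated by mobility shift; read 1.33 h after dosing. Single-point screen at 25 uM, then concentration-response up to 50 uM. Loss of signal relative to DMSO.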
# [18] = molecular target: human Sirtuin 1 (SIRT1), SIRT1 (gene 23411) (UniProt Q96EB6); test: NVS_ENZ_hSIRT1: NovaScreen (NVS) Enzymatic Assay for human Sirtuin 1 (SIRT1) (AID 2283219)
# Procedure, shortened: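 Cell-free recombinant SIRT1 with a fluorescent substrate; substrate and product separated by electrophoretic mobility shift and read by fluorescence intensity, 1 h after dosing. Primary screen at 25 uM in duplicate; hits re-run in concentration-response up to 50 uM, relative to DMSO.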
# [19] = molecular target: human Protein Tyrosine Phosphatase Non-receptor Type 6 (PTPN6), PTPN6 (gene 5777) (UniProt P29350); test: NVS_ENZ_hPTPN6: NovaScreen (NVS) Enzymatic Assay for human Protein Tyrosine Phosphatase Non-receptor Type 6 (PTPN6) (AID 2283210)
# Procedure, shortened: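 Cell-free assay with recombinant PTPN6 expressed in SF9 cells, fluorescent substrate, product separated from substrate by electrophoretic mobility shift; read 1.33 hours after dosing. Primary screen in duplicate at 25 uM, actives retested in concentration series; DMSO baseline.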
# human Phosphodiesterase 10 (PDE10), PDE10A (gene 10846), sequence (Q9Y233 whole entry, looked up): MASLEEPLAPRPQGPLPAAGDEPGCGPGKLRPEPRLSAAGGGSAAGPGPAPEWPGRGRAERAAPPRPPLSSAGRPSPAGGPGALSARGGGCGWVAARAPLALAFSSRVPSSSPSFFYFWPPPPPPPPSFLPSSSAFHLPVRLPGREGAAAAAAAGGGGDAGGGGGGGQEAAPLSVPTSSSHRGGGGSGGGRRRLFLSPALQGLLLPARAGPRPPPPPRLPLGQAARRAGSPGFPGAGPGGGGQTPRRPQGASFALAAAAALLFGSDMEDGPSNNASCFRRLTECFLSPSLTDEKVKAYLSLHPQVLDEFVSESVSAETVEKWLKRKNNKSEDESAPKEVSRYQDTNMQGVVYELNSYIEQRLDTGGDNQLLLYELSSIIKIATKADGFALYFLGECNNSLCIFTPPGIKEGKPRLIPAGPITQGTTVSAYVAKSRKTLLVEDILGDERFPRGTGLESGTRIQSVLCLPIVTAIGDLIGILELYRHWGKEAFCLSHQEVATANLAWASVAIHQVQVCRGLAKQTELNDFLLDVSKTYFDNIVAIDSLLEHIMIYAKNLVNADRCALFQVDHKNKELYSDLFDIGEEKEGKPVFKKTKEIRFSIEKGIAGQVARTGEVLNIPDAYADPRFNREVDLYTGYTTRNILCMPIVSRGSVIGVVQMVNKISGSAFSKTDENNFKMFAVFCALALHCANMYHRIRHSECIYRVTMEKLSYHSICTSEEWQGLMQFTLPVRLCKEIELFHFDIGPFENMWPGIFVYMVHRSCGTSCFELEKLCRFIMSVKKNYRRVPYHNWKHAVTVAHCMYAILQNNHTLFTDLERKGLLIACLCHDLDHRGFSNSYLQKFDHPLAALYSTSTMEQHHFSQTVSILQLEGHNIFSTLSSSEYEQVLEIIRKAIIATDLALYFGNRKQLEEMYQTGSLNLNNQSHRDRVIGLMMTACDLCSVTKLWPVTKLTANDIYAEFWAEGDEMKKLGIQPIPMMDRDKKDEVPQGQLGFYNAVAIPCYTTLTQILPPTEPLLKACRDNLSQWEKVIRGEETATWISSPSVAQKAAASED
# human Phosphoinositide 3-kinase alpha (PI3Ka), PIK3CA (gene 5290), sequence (P42336 whole entry, looked up): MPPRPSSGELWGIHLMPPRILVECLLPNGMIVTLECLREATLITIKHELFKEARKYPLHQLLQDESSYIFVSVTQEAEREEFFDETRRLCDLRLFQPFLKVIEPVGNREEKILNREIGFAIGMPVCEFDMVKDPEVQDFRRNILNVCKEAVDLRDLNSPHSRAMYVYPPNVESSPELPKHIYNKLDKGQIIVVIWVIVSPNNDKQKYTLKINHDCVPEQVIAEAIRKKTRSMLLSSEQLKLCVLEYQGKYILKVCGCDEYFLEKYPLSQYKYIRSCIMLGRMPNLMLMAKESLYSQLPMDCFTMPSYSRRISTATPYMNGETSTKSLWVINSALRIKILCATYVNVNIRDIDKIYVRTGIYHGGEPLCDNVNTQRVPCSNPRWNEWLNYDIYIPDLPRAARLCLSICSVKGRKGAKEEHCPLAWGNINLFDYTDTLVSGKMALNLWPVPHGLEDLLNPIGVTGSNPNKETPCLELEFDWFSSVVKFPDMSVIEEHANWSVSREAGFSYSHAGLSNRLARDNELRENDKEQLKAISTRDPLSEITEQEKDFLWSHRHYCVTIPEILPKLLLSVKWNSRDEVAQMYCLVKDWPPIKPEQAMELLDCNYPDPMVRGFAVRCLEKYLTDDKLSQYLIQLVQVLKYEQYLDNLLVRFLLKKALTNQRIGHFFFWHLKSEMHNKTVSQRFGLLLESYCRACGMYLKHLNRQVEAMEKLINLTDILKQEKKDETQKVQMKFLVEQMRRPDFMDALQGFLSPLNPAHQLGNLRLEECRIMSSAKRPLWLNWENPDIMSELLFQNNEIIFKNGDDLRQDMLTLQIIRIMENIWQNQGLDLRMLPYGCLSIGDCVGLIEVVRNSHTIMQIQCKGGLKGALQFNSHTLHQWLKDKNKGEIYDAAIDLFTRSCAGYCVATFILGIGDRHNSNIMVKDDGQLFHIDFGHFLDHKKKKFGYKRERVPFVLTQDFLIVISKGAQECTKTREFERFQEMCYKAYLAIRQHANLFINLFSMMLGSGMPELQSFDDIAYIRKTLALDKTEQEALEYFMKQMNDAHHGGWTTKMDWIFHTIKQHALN
# human Protein Tyrosine Phosphatase Receptor Type B (PTPRB), PTPRB (gene 5787), sequence (P23467 whole entry, looked up): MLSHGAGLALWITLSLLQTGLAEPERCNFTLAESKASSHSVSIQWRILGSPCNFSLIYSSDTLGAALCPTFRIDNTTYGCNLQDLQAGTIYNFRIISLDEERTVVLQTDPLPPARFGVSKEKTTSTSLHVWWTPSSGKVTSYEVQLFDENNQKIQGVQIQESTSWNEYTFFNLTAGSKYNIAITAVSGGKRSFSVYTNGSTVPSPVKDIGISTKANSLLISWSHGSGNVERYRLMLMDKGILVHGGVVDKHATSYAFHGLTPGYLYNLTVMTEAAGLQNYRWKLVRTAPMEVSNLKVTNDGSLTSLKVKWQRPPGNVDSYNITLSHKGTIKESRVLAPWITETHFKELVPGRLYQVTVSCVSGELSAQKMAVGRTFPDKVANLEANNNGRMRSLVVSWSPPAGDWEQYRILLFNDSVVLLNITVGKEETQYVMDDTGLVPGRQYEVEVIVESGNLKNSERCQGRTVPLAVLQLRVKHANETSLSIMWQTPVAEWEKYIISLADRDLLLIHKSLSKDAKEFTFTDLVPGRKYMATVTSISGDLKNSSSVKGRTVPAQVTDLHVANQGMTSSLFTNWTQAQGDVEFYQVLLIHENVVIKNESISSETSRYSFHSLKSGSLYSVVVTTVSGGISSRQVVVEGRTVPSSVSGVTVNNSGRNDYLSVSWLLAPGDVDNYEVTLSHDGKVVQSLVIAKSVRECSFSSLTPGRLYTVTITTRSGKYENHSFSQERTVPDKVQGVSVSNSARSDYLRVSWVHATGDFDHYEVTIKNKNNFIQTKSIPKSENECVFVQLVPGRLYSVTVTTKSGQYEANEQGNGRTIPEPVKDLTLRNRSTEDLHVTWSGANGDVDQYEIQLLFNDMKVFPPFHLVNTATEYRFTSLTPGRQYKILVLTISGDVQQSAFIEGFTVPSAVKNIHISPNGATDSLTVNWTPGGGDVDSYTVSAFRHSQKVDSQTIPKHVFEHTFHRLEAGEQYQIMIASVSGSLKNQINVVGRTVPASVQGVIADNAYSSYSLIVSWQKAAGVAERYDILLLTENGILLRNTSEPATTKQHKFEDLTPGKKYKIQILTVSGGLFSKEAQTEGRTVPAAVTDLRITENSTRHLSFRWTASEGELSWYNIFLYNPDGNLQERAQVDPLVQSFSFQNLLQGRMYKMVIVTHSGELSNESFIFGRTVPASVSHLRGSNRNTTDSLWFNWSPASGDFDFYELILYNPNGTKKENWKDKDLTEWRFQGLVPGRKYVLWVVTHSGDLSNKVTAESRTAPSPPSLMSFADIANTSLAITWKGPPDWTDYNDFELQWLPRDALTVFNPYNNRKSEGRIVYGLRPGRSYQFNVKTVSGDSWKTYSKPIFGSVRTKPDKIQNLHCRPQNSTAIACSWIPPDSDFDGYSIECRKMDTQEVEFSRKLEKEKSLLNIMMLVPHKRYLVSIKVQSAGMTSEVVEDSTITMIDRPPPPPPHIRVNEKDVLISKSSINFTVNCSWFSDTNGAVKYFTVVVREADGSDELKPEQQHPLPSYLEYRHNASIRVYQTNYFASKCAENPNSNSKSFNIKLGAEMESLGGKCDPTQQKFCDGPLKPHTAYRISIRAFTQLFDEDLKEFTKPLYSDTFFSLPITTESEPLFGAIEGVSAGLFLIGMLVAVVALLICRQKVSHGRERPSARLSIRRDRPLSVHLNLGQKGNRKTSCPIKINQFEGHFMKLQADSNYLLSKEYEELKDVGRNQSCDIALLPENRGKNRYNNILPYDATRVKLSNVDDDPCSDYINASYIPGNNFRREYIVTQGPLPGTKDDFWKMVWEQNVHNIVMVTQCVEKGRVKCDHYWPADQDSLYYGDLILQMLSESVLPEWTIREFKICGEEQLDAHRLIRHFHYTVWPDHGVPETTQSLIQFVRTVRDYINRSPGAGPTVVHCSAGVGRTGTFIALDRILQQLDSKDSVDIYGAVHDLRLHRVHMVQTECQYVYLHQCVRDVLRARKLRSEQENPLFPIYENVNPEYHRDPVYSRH
# human Protein Phosphatase, Mg2+/Mn2+ Dependent 1A (PPM1A), PPM1A (gene 5494), sequence (P35813 whole entry, looked up): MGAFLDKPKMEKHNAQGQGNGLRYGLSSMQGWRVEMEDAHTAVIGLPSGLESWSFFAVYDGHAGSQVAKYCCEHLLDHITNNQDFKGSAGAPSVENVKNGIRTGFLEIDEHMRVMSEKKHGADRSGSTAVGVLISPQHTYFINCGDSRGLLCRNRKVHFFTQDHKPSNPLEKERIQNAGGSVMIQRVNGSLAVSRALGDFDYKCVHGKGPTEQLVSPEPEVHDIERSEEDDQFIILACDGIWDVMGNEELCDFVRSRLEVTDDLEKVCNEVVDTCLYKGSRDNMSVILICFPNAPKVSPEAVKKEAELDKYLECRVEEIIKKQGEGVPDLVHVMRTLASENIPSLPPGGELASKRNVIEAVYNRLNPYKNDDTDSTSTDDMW
# human Protein Tyrosine Phosphatase Non-receptor Type 1 (PTPN1), PTPN1 (gene 5770), sequence (P18031 whole entry, looked up): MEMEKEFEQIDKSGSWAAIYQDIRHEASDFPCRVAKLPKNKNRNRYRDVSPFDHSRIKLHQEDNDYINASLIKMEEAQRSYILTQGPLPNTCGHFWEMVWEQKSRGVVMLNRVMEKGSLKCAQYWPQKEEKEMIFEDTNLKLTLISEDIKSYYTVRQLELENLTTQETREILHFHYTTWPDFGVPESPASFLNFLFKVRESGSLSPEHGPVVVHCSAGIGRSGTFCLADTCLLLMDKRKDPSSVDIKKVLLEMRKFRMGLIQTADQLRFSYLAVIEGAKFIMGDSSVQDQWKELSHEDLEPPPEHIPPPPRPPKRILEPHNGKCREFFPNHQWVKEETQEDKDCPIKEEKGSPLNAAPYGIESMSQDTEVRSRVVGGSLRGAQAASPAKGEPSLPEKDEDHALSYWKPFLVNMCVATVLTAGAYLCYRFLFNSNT
compound,measurement,setting,value
Cn1c(=O)c2c(ncn2C)n(C)c1=O,AC50,[1],25 µM (active)
CC(C)c1cccc(C(C)C)c1N1C(=O)c2ccc(O)cc2C1=O,AC50,[2],0.533 µM (active)
same,outcome,[3],inactive
same,outcome,[4],inactive
same,outcome,[5],inactive
same,outcome,[6],inactive
COc1cccc(-c2ccc(/C=C\CN3CCCCCC3)cc2Cl)c1,AC50,[1],22.6 µM (active)
same,AC50,[7],16.6 µM (active)
same,AC50,[8],3.06 µM (active)
CN(C)c1ccc(N=NS(=O)(=O)O)cc1,outcome,[9],inactive
same,outcome,[3],inactive
same,AC50,[4],12.5 µM (active)
same,AC50,[10],16.4 µM (active)
same,outcome,[6],inactive
same,outcome,[11],inactive
same,outcome,[12],inactive
O=C(O)CCN(C1(C(=O)NO)CCCC1)S(=O)(=O)c1ccc(Oc2ccc(F)cc2)cc1,outcome,[13],inactive
same,outcome,[14],inactive
Cn1c(=O)cc(Oc2ccc(F)cc2F)c2cnc(NCC(C)(C)O)nc21,AC50,[1],8.25 µM (active)
O=C(O)c1cccc(Oc2ccccc2)c1,outcome,[9],inactive
same,outcome,[1],inactive
same,outcome,[2],inactive
same,outcome,[15],inactive
same,outcome,[16],inactive
same,outcome,[4],inactive
same,AC50,[10],0.119 µM (active)
same,outcome,[17],inactive
same,outcome,[6],inactive
same,outcome,[11],inactive
same,outcome,[12],inactive
same,outcome,[18],inactive
CCN(C(=O)c1cc(C)cc(OC[C@H](C)Nc2ccncc2)c1)C(C)C,outcome,[13],inactive
CC(C)(O)c1coc(S(=O)(=O)NC(=O)Nc2c3c(cc4c2CCC4)CCC3)c1,outcome,[13],inactive
Cc1ccc(C)c(O)c1,outcome,[13],inactive
Nc1nc2ncc(CNc3ccc(C(=O)N[C@@H](CCC(=O)O)C(=O)O)cc3)nc2c(=O)[nH]1,outcome,[1],inactive
same,AC50,[15],8.97 µM (active)
same,AC50,[16],30.2 µM (active)
same,AC50,[5],14.9 µM (active)
same,AC50,[17],41.9 µM (active)
CN(C)c1ccc(Cc2ccc(N(C)C)cc2)cc1,outcome,[9],inactive
same,outcome,[19],inactive
CC[C@H]1CC[C@H](NCc2cc3c(cc2OC)[C@H]2C[C@H]2C(=O)N3C)[C@H](c2ccccc2)N1,outcome,[1],inactive
COc1ccc2sc(C(=O)Nc3nnn[nH]3)c(OC(C)C)c2c1,AC50,[9],13.2 µM (active)
same,AC50,[2],0.192 µM (active)
same,AC50,[14],7.67 µM (active)
